GALK inh = blocks human galactokinase activity. Purified GALK, Kinase-Glo residual ATP luminescence. Potency, µM (top dose mostly 57.5 µM), hits mostly inhibitors. hit rate 0.007% among 270,000
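Compounds were pin-transferred into ATP buffer (35 uM final), then GALK plus galactose (5 nM, 100 uM final) was added. After 1 h at room temperature, Kinase-Glo Plus was added and luminescence read after 10 min.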
D1 potentiator = enhances dopamine response at the human D1 receptor; HEK293 TREx D1 cells, calcium flux, dopamine EC20 potentiation; potentiation, % at 10 µM; hit rate 0.036% among 360,000; P21728; in the data active means potentiation above about 30%
USP2a block = blocks human ubiquitin-specific protease USP2a; O75604; USP2 core, Ub-CHOP2 coupled fluorogenic reporter, 485/531; Potency, µM (highest dose often 38.3 µM), hits mostly inhibitors; hit rate 0.01% among 330,000; AID 463254
Target sequence (O75604 whole entry, looked up): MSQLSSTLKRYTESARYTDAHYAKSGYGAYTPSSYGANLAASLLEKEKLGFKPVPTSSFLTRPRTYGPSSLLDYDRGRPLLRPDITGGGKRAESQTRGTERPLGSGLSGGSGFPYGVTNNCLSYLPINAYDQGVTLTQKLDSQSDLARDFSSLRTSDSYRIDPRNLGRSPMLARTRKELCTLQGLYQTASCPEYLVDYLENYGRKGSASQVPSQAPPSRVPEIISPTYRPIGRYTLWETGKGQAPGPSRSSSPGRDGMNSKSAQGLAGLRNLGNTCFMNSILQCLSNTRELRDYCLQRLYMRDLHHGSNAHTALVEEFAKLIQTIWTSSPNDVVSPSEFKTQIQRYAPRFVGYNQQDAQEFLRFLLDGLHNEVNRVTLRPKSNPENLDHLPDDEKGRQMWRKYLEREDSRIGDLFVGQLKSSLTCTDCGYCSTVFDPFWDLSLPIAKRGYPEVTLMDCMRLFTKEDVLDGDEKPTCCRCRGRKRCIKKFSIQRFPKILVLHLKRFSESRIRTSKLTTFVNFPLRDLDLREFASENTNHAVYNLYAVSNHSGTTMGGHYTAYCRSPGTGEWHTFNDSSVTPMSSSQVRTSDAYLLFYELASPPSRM
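Cell-free coupled assay: 10nM USP2 core preincubated 30min RT with compound in Tris-HCl pH 8.0/CaCl2/CHAPS buffer, then 25nM Ub-CHOP2 and 25nM reporter substrate; fluorescence (Ex 485/Em 531) read after 60min RT, normalized to NEM inhibition, concentration-response curves fitted.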
D1 ag = activates the human D1 dopamine receptor. P21728. HEK293 T-REx D1 cells, calcium flux, agonist mode. activation, % at 2 µM. hit rate 1% among 360,000; in the data active means activation above about 30%
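Agonism was scored from calcium flux recorded over 180 s (1 read/s) after pintool compound addition, following a 10-cycle baseline. Cells were inducible force-coupled HEK293 TREx D1, plated overnight at 30 C and loaded with no-wash calcium dye.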
Eya2 inh = inhibitors of human Eya2 phosphatase activity. recombinant Eya2, OMFP fluorescence dephosphorylation (OMFP is methylfluorescein phosphate). O00167. hit rate 0.006% among 330,000. Potency, µM (highest dose often 76.9 µM), hits mostly inhibitors
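Eya2 protein (added as 0.2 uM solution) was preincubated with compound for 10 min at ambient temperature in 50 mM HEPES pH 7.5, 50 mM NaCl, 5 uM MgCl2, 0.05% BSA, 1 mM DTT. OMFP (added at 50 uM) then reacted 10 min; fluorescence read at 485/525 nm.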
D1 antag = antagonists of human D1 dopamine receptor; P21728; HEK293 TREx D1 cells, calcium flux, dopamine EC80; hits give low values; hit rate 3.2% among 360,000; activity change, negative = inhibition, % at 10 µM; in the data active means activity change below about -30%
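Allosteric or orthosteric antagonism assessed as attenuation of the calcium response to EC80 dopamine, added 180 s after compound, in induced HEK293 Trex D1 cells loaded with no-wash calcium dye.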
Each line names hits and unclear results; the compound was inactive in the other large screens. This is a sample that favours compounds with a hit; in the whole collection about 3.9% have one here. Unless noted, the call rests on the fitted dose curve; in most records, active means well fitted inhibition curve with a large enough effect; inconclusive means small, poorly fitted or top-dose-only effect, or effect the other way; inactive means flat fitted curve, though single readings scatter.

COC(=O)c1[nH]c2cccc(OC)c2c1NC(=O)CCN1CCN(c2ccccc2OC)CC1	D1 antag -39.0
Cc1ccc(Oc2ccc(OCC(=O)NC3CCS(=O)(=O)C3)cc2)cc1 (configuration not stated)	D1 ag 36, D1 antag -48 (no result: D1 potentiator)
CCOC(=O)c1ccc(NC(=O)CSc2ccc(-c3sc(C)nc3C)nn2)cc1	D1 antag -42 (no result: GALK inh, USP2a block, Eya2 inh)
Cc1ccc(C)c(NC(=O)C(Cc2ccccc2)n2cccc2)c1 (configuration not stated)	none (no result: GALK inh, USP2a block, Eya2 inh)
O=C(NCCCSc1ccccc1)c1cnc(Cl)c(Cl)c1	D1 antag -30
Cc1ccccc1Nc1sc(C(=O)c2ccc3c(c2)OCO3)c(N)c1S(=O)(=O)c1ccccc1	none (no result: GALK inh, USP2a block, Eya2 inh)
Cc1ccc(OCCCCn2nnc3sc4c(c3c2=O)CCC(C)C4)cc1 (configuration not stated)	none (no result: GALK inh, USP2a block, Eya2 inh)
CC(C)(C)OC(=O)N1CCC(c2c(C(=O)N3CCC(c4ccccc4)C3)cnn2-c2ccc(Cl)cc2)CC1 (configuration not stated)	none (no result: GALK inh, USP2a block, Eya2 inh)
Cc1ccc(N2CCN(C(=O)c3cnn(-c4ccc(F)cc4F)c3C3CCN(C(=O)OC(C)(C)C)CC3)CC2)c(C)c1	none (no result: GALK inh, USP2a block, Eya2 inh)
O=C(Nc1ccncc1)c1cn(-c2ccccc2)nc1-c1cccs1	D1 antag -49
O=C(COc1ccc(F)cc1)NCc1ccc2c(c1)CCN2C(=O)c1ccccc1	none (no result: GALK inh, USP2a block, Eya2 inh)
CC(C)(C)NS(=O)(=O)c1cccc(S(=O)(=O)c2cccc(S(=O)(=O)NC(C)(C)C)c2)c1	D1 antag -39
CCOC(=O)NC(NC(=S)Nc1ccccc1OC)C(Cl)(Cl)Cl (configuration not stated)	none
Cc1oc2ccc(O)c(CN3CCN(C)CC3)c2c1C(=O)Nc1cccc(C(F)(F)F)c1	D1 ag 62, D1 antag -46 (no result: GALK inh, USP2a block, Eya2 inh)
COc1ccc(-c2noc(CCCC(=O)NC3CCCCC3)n2)cc1	D1 antag -37.3
O=C(Nc1ccccc1F)c1ccc2c(Cl)c3c(nc2c1)CCC3	none (no result: GALK inh, USP2a block, Eya2 inh)
Cc1cccc(-c2nnc(NC(=O)c3ccc(Cl)cc3)o2)c1	D1 ag 57
Cc1ccc([N+](=O)[O-])c(OCCN2CCc3ccccc3C2)c1	D1 antag -52
O=C(Cc1ccc(Cl)cc1)OCc1nnc(-c2ccccc2)o1	none
COc1ccc([C@H]2CC(=O)C=C(c3ccc(C)c(F)c3)C2)cc1	D1 ag 56 (no result: GALK inh)
O=C(Cn1ncc2ccsc2c1=O)N1CCN(c2ccccc2)CC1	none (no result: GALK inh, USP2a block, Eya2 inh)
CCOC(=O)C1CCCN(c2c(N3CCC(N4CCCCC4)CC3)c(=O)c2=O)C1 (configuration not stated)	D1 antag -33 (no result: D1 potentiator)
Cc1ccsc1C(=O)NCC(=O)OCc1ccccc1	D1 antag -30.2
CCCCn1c(=N)n(CCOc2ccccc2OC)c2ccccc21	D1 ag 33 (no result: GALK inh, USP2a block, Eya2 inh)
O=C(COc1ccccc1)NC(=S)Nc1ccc2c3c(cccc13)CC2	none
Cc1cccc(OCc2cc(=O)n3c4c(sc3n2)CCCC4)c1C	none (no result: GALK inh, USP2a block, Eya2 inh)
CC1CN(C(=O)CCC(=O)NCc2cccc(Cl)c2)c2ccccc2S1 (configuration not stated)	D1 antag -31.8 (no result: GALK inh, USP2a block, Eya2 inh)
Cc1ccccc1N(CC(=O)NCc1ccco1)C(=O)CCC(=O)Nc1nccs1	D1 antag -32
CCNC(=S)N(CCc1c(C)[nH]c2ccc(F)cc12)Cc1cccnc1	none
Cc1ccc(NC(=O)C(=O)NC2CCCCC2)cc1	none
CCCCN(CC(=O)NC1CCCC1)C(=O)C(=O)Nc1ccc2c(c1)OCCO2	D1 antag -36
CCn1cc(C(=O)O)c(=O)c2cc(S(=O)(=O)N(C)C)ccc21	D1 antag -37
NC(=O)c1ccc(N2CCN(S(=O)(=O)c3ccccc3)CC2)c([N+](=O)[O-])c1	D1 antag -40
CCCCOc1ccc(CNC(=O)Cc2ccc(NC(=O)N3CCCCc4ccccc43)cc2)cc1	none (no result: GALK inh, USP2a block, Eya2 inh)
CN(C)c1ccc(/C=C2\C(=N)N3N=C(CC(=O)N4CCCCC4)SC3=NC2=O)cc1	D1 ag 36.5
COc1cc(C)ccc1OCCOCCOc1ccccc1[N+](=O)[O-]	none
CCc1ccc(NC(=O)Nc2ccccc2OCc2cc(=O)n3ccccc3n2)cc1	none (no result: GALK inh, USP2a block, Eya2 inh)
CSc1nncc(/C(C)=N\Nc2ccccc2)n1	D1 antag -37
